Experimental data reported in PubChem BioAssay (NCATS).
Records with an inconclusive call do not appear. Calls of active or inactive are those of the source. The call rests on the fitted dose curve; in most records, active means well fitted curve in the direction sought with a large enough effect; inconclusive means small, poorly fitted or top-dose-only effect, or another doubt; inactive means no such curve, though single readings can be large; an effect the other way counts as inactive or inconclusive.

Tests used:
[1] = biological target: Ubiquitin carboxyl-terminal hydrolase 1 (Homo sapiens) (UniProt O94782); assay: Inhibitors of USP1/UAF1: Pilot qHTS (AID 504865);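 further: rhodamine fluorescence freed from ubiquitin-rhodamine substrate followed over time; top concentration of the series differs between compounds; nearly all actives have a fitted effect of over 35% in size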
Ubiquitin carboxyl-terminal hydrolase 1 (Homo sapiens), sequence (O94782 whole entry, looked up): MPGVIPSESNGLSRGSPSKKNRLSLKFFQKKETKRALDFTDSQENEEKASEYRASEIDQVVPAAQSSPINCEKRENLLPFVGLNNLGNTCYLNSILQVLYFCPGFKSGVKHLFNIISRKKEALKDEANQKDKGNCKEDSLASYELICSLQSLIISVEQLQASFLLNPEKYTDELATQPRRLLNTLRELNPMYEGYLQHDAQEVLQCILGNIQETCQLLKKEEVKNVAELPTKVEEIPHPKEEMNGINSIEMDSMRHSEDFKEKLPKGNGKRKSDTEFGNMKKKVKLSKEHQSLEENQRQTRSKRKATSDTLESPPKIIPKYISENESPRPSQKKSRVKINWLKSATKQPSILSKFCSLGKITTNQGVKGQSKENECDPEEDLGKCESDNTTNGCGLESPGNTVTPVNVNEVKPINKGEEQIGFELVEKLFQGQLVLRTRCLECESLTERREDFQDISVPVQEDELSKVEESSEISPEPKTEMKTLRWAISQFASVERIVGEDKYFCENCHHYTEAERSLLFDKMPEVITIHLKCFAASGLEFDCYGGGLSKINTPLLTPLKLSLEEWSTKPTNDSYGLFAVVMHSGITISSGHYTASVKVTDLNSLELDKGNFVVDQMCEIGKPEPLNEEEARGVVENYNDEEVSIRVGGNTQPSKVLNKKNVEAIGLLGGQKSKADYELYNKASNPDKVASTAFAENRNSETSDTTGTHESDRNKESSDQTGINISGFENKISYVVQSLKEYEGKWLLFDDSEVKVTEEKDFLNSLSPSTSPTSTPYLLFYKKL
Method in brief: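 Enzyme-free wells gave the negative control, while test wells held 1nM USP1/UAF1 preincubated with compound for 15 min at room temperature. Ub-Rho at 150nM final started the reaction, and fluorescence at 480/540 nm was recorded kinetically.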

[2] = biological target: Luciferin 4-monooxygenase (Photinus pyralis) (UniProt P08659); assay: Biochemical firefly luciferase enzyme assay for NPC (AID 624030);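 further: purified P. pyralis luciferase at 10 nM with luciferin and ATP substrate; nearly all actives have a fitted effect of over 70% in size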
Luciferin 4-monooxygenase (Photinus pyralis), sequence (P08659 whole entry, looked up): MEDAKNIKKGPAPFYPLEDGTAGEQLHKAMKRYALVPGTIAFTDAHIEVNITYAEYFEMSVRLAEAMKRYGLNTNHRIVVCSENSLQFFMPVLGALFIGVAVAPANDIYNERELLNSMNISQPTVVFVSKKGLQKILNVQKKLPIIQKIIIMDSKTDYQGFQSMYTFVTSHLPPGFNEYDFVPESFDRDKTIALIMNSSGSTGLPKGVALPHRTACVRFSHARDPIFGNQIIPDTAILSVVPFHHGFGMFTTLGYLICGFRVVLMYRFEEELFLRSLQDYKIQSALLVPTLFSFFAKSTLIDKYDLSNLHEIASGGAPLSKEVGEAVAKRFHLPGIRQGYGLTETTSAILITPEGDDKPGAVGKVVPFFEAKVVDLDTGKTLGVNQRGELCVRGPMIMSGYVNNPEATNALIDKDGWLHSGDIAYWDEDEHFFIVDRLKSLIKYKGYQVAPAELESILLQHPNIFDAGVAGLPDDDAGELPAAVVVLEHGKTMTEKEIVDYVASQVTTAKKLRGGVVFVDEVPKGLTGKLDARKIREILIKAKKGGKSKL
Method in brief: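 Purified P. pyralis luciferase at 10 nM in 50 mM Tris Acetate (final), luminescence read within 5 minutes of enzyme addition to compounds. Activity normalised to PTC124 versus DMSO; concentration-response curves classed by r2, magnitude and activity.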

[3] = S16 Schwann cell viability assay (CellTiter-Glo assay) (AID 624031);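 further: cellular ATP luminescence as a viability measure; nearly all actives have a fitted effect of over 70% in size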
Method in brief: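 Native S16 rat Schwann cells in DMEM/10% FBS without phenol red were incubated overnight, then exposed to compounds for 24 h at 37 °C/5% CO2. Viability was read as ATP luminescence (CellTiter-Glo), normalized to no-cell wells and DMSO (0%).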

[4] = S16 Schwann cell PMP22 intronic element firefly luciferase assay (AID 624032); further: nearly all actives have a fitted effect of over 30% in size
Method in brief: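 Rat S16 Schwann cells stably carrying firefly luciferase driven by a PMP22 intronic element, in 10% FBS, treated 24 h at 37 C. ONE-Glo luminescence normalized to PTC124 control and DMSO (0%); curves classed by r2, magnitude and activity.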

7G8 = assay: qHTS profiling for inhibitors of Plasmodium falciparum proliferation (AID 504749); further: nearly all actives have a fitted effect of over 60% in size; settings: P. falciparum in erythrocytes, SYBR Green DNA, 72 h; series mostly up to 12.8 µM
Method in brief: (§1)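 Readout was DNA-dye fluorescence from lysed cultures, ex 485/em 535 nm. Parasitized red cells had grown 72 h with compound; data scaled between 0.29 uM artemisinin and DMSO wells and corrected using vehicle-only plates.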

AA1029 = assay: as above; settings: P. falciparum in erythrocytes, SYBR Green DNA, 72 h; series mostly up to 28.7 µM
Method in brief: as §1

CP191 = assay: as above; settings: P. falciparum in erythrocytes, SYBR Green DNA, 72 h; series mostly up to 28.7 µM
Method in brief: as §1

CP260 = assay: as above; settings: P. falciparum in erythrocytes, SYBR Green DNA, 72 h; series mostly up to 28.7 µM
Method in brief: as §1

CP291 = assay: as above; settings: P. falciparum in erythrocytes, SYBR Green DNA, 72 h; series mostly up to 28.7 µM
Method in brief: as §1

CP297 = assay: as above; settings: P. falciparum in erythrocytes, SYBR Green DNA, 72 h; series mostly up to 28.7 µM
Method in brief: as §1

CP315 = assay: as above; settings: P. falciparum in erythrocytes, SYBR Green DNA, 72 h; series mostly up to 28.7 µM
Method in brief: as §1

CP335 = assay: as above; settings: P. falciparum in erythrocytes, SYBR Green DNA, 72 h; series mostly up to 12.8 µM
Method in brief: as §1

DIV14 = assay: as above; settings: P. falciparum in erythrocytes, SYBR Green DNA, 72 h; series mostly up to 28.7 µM
Method in brief: as §1

Dd2 = assay: as above; settings: P. falciparum in erythrocytes, SYBR Green DNA, 72 h; series mostly up to 28.7 µM
Method in brief: as §1

ICS = assay: as above; settings: P. falciparum in erythrocytes, SYBR Green DNA, 72 h; series mostly up to 28.7 µM
Method in brief: as §1

JCK = assay: as above; settings: P. falciparum in erythrocytes, SYBR Green DNA, 72 h; series mostly up to 28.7 µM
Method in brief: as §1

TAB165 = assay: as above; settings: P. falciparum in erythrocytes, SYBR Green DNA, 72 h; series mostly up to 28.7 µM
Method in brief: as §1

Measured: Potency

CNC(C)[C@@H](O)c1ccc(O)cc1 (some centres not stated)
inactive: all assays above
